In PubChem BioAssay (NCI):
The panel holds about 79,000 compounds, 15% with a hit somewhere; the sample as a whole holds those more often. Rule as the data show it: active = growth inhibition above about 70%; inactive = the rest.

Experiments:
[1] = NCI Yeast Anticancer Drug Screen. Data for the rad50 strain (AID 155);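 also: 0% = growth of vehicle-only cultures of the same strain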; conditions: S. cerevisiae rad50 strain growth inhibition; at 50.0 µM; active compounds read high
Outline: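 Growth of the mutant yeast was measured after compound exposure and referenced to vehicle-treated cultures.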

[2] = NCI Yeast Anticancer Drug Screen. Data for the sgs1 mgt1 strain (AID 161);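 also: 0% = growth of cultures given vehicle only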; conditions: S. cerevisiae sgs1 mgt1 strain, at 50.0 µM, active compounds read high
Outline: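 Genetically altered yeast, compound exposure, growth inhibition relative to vehicle.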

[3] = NCI Yeast Anticancer Drug Screen. Data for the cln2 rad14 strain (AID 165);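 also: 0% = growth equal to vehicle treated cultures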; conditions: S. cerevisiae cln2 rad14 strain, at 50.0 µM, active compounds read high
Outline: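 The screen exposed genetically defined yeast (cln2 rad14) to test compounds and scored growth inhibition relative to vehicle-treated controls.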

[4] = NCI Yeast Anticancer Drug Screen. Data for the bub3 strain (AID 167); conditions: S. cerevisiae bub3 mutant strain, at 50.0 µM, active compounds read high
Outline: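 Whole-cell yeast assay. The mutant strain was incubated with compounds, and growth inhibition was determined by comparison with vehicle-treated cells.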

[5] = NCI Yeast Anticancer Drug Screen. Data for the mlh1 rad18 strain (AID 175); conditions: S. cerevisiae mlh1 rad18 strain growth inhibition; at 50.0 µM; active compounds read high
Outline: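 Compound-treated yeast growth, normalised to vehicle controls. Strain bears defined DNA repair mutations.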

Measured: growth inhibition

COc1ccc(/C=C2/C(=O)N=C(NC(C)=O)N2C)cc1OC
inactive: [1] -13.8% | [2] -13.7% | [3] -2.1% | [4] 4.7% | [5] 4.55%

NS(=O)(=O)c1cccc([N+](=O)[O-])c1
inactive: [1] 21.1% | [2] 6.7% | [3] 5.95% | [4] -2.5% | [5] -13.1%

CCCCCCCCCCCCCCCCS(=O)(=O)N/N=C(\c1ccc(C(C)C)cc1)N1CCOCC1
inactive: [1] 1.3% | [2] 12.7% | [3] 9.3% | [4] -1.5% | [5] 5.75%

CN(C)C1=NC(NC2CCCCC2)(N(C)C)OC(N(C)C)=N1 (centres undefined)
inactive: [1] 1% | [2] 3.2% | [3] 20.2% | [4] 1.9% | [5] 10.8%

Cc1ccc(N=Nc2sc(N)nc2-c2ccc(Cl)cc2)cc1
inactive: [1] 28.6% | [2] 35.6% | [3] 39.6% | [4] 17.1% | [5] 62.9%

O=C1c2ccccc2-c2cccc3ccc(-c4ccccc4)c1c23
inactive: [1] 4.85% | [2] -10.2% | [3] -2.85% | [4] -7.25% | [5] 12.5%

Cc1cccc(C)c1NCC(=O)NN
inactive: [1] 9.5% | [2] 0.85% | [3] -22.9% | [4] 5.85% | [5] 8.55%

Cc1cc(C)c2nc(N)sc2c1
inactive: [1] 24.3% | [2] -5.8% | [3] -4.45% | [4] 12.4% | [5] 30.1%

CCCCCCCCCCCCSCCO
inactive: [1] 20.9% | [2] 39% | [3] 31.4% | [4] 17.1% | [5] 39%

CCCCCCCC(=O)N1C2CN3C4=C(C(=O)C(N)=C(C)C4=O)C(COC(N)=O)C3(OC)C21 (centres undefined)
inactive: [1] 18.6% | [2] 30.4% | [3] 20.8% | [4] 19.1% | [5] 47.1%

Cc1nc2c(o1)C(=Nc1ccccc1)c1ccccc1C2=Nc1ccccc1
inactive: [1] -7.45% | [2] 1.45% | [3] -13.9% | [4] -20.1% | [5] -9.65%

Br
inactive: [1] -11.7% | [2] -54.9% | [3] -20% | [4] -30.6% | [5] -44.1%

COc1ccc(Cc2coc3ccccc3c2=O)cc1
inactive: [1] 13.1% | [2] 13.7% | [3] 4.85% | [4] 25.2% | [5] 9.4%

CC(=O)Nc1ccc([N+](=O)[O-])cc1[N+](=O)[O-]
inactive: [1] 3.35% | [2] -4.05% | [3] -37.9% | [4] -15.6% | [5] 3.95%

O=C(Nc1cccc2ccccc12)c1ccco1
inactive: [1] 14.8% | [2] 8.6% | [3] 3.8% | [4] 1.65% | [5] 7.9%

CC(O)C(C)(C)O (centres undefined)
inactive: [1] 12.3% | [2] 15.6% | [3] -13.4% | [4] 16.1% | [5] 4.15%

O=C(/C=C/c1ccccc1O)c1ccccc1
inactive: [1] -22.8% | [2] 3.2% | [3] 1.9% | [4] -5.2% | [5] -24.6%

C=C(Cl)CSC(C)(C)C
inactive: [1] -9.4% | [2] -6.7% | [3] -19.6% | [4] -18.2% | [5] -8.5%

O=C(c1ccc(Cl)c(Cl)c1)N1CCCCC1
inactive: [1] -1.25% | [2] 13.8% | [3] -48.5% | [4] -12.5% | [5] -6.25%

Cc1ccc(N=C2C(=Nc3ccc(C)cc3)N(c3ccc(C)cc3)C(=S)N2C(=O)c2ccccc2)cc1
inactive: [1] -5.4% | [2] 7.9% | [3] 26.3% | [4] -29.6%

COc1ccccc1NC(=O)Oc1ccc(C#N)cc1
inactive: [1] 7.2% | [2] 15% | [3] -1.8% | [4] 9.75% | [5] 0.4%

C(=N\OCc1ccccc1)/c1ncccc1C1OCCO1
inactive: [1] -10.6% | [2] -0.5% | [3] 20.2% | [4] -5.8% | [5] -8.75%

CSc1nc2c(c(=O)n1C)N=C(c1ccc([N+](=O)[O-])cc1)CC(c1ccccc1)N2 (centres undefined)
inactive: [1] 6.8% | [2] 17.8% | [3] 10.7% | [4] 18.1% | [5] -16.2%

CNc1ncc(-c2nnnn2-c2ccccc2)c(CN(C)C)n1
inactive: [1] -36% | [2] -3.4% | [3] 5.1% | [4] -3.45% | [5] 25.2%

O=S(=O)(c1ccccc1)c1ccccc1Br
inactive: [1] 8% | [2] -3.3% | [3] -18.4% | [4] -10.2% | [5] 35%

Cc1ccccc1C(c1ccccc1C)C(CC(=O)O)CC(=O)O
inactive: [1] 11.7% | [2] 10.6% | [3] -102% | [4] 5.05% | [5] -2.6%

C=CC(C)(C)C1=CC(=O)C(OC)=CC1=O
inactive: [1] 1.75% | [2] -3.7% | [3] -54.9% | [4] 4.15% | [5] -6.65%
